Growth data for 40 molecules are collected here from PubChem BioAssay (NCI).

The panel holds about 83,000 compounds, 20% with a hit somewhere; the sample as a whole holds those more often.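 Cell lines were cultured in 96-well plates, exposed to a single compound concentration, and assessed for percent growth 48 hours later.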 Calls of active or inactive are those of the source.

This test relates to TK-10 renal. Briefly: NCI-60 one-dose screen, 48 h (100 = growth as untreated, 0 = no growth, -100 = all killed). The following applies: 10 µM unless noted. As for the experimental part: Growth inhibition of the TK-10 human tumor cell line is measured as a screen for anti-cancer activity. Cells are grown in 96 well plates and exposed to the test compound for 48 hours. Compounds are tested at a single concentration, which is 10^-5 M for most compounds. The reported endpoint is percent growth (GI% or GIPRCNT), where numbers from 0 - 100% represent growth inhibition, and numbers from -100% - 0 represent cell death. For example, a value of 40 represents 60% growth inhibition. A value of 0 means no net growth occurred over the course of the experiment. A value of -40 indicates 40% of cells at the beginning of the experiment died by the end of the experiment. A value of -100 means all cells are dead at the end of the experiment.
NCI-60 Human Tumor Cell Lines Screen was performed using the standard one-dose NCI protocol, which is described in more detail at https://dtp.cancer.gov/discovery_development/nci-60/default.htm.
Compounds with GIPRCNT values below 10 were considered active. Activity score was based on GIPRCNT using the following formula: […]
Score is 0 for GIPRCNT values of 100 or above, 50 for GIPRCNT values of 0, and 100 for GIPRCNT values of -100.
For `COc1ccc(NC(=O)CSc2oc(-c3ccccc3)nc2S(=O)(=O)c2ccc(Cl)cc2)c(OC)c1`, the growth was 67.1% (inactive).

Turning to `Clc1nc(N2CCC[N+]3(CC2)CC[N+]2(CCCNCC2)CC3)nc(N2CCC[N+]3(CC2)CC[N+]2(CCCNCC2)CC3)n1` (stereo not given), the growth was 133% (inactive).

As to `CC(CN)[C@@H]1CC[C@]2(CO)CC[C@]3(C)[C@H](CC[C@@H]4[C@@]5(C)CCC(NCCO)C(C)(C)[C@@H]5CC[C@]43C)[C@@H]12` (stereo not given in full), the growth was 93.4% (inactive).

For the molecule `COc1ccc(/C=C2/CCc3cc4ccc(OC)cc4[o+]c32)c(O)c1`, the growth is 135% (inactive).

With `CC(C)CCc1nc2ccc(NCc3ccc(OCCN4CCC(C)CC4)cc3)cc2[nH]1`, the growth was 111% (inactive).

On to `O=C(OCC(O)(CO)C(=O)NC12CC3CC(CC(C3)C1)C2)c1ccc(Cl)cc1` (stereo not given), for which the growth is 85.3% (inactive).

As for `Cc1ccc2c(n1)C[C@H](C(C)(C)O)CC[C@H]2C`, the growth is 97.5% (inactive).

Consider `CC1=NN(c2cccc(Cl)c2)C(=O)/C1=C\C=C\c1ccccc1`, for which the growth was 44.8% (inactive).

For `Cc1[nH]c(C(=O)Nc2ccccc2OC2CCNC2)c(Cl)c1Cl` (stereo not given), the growth was 122% (inactive).

For `O=c1cc(-c2nccc3c2[nH]c2ccccc23)c2cc(Cl)ccc2o1`, the growth was 85.3% (inactive).

Take `COc1cc2cc(Oc3ccc(NC(=O)Nc4ccc(F)c(C(F)(F)F)c4)cc3)c(C)nc2cc1OCCN1CCCCC1`: the growth is 118% (inactive).

Take `C=CC(=O)NCc1cccc(Nc2ncc(Br)c(NCCCNC(=O)C3CCC3)n2)c1`: the growth is -17.4% (active).

With `NS(=O)(=O)Oc1cccc(-c2nc3sccn3c2-c2ccccc2)c1`, the growth is 87.9% (inactive).

Regarding `CC(C)(C)CC(C)(C)Nc1c(-c2c(O)c3ccccc3oc2=O)nc2sccn12`, the growth was 90.5% (inactive).

For `COC(=O)c1nc(-c2ccccc2)oc1S(=O)(=O)N1CCN(c2ccc(OC)cc2)CC1`, the growth was 68.1% (inactive).

In the case of `Cc1c(-c2cnc3ccc(Cl)cc3c2C(=O)O)nnn1-c1ccc(Cl)cc1`, the growth was 101% (inactive).

For the molecule `O=C1CCC(C(=O)N/N=C/c2ccc([N+](=O)[O-])cc2)N1` (stereo not given), the growth is 93% (inactive).

For `COc1cc2ncnc(Nc3ccc(S(=O)(=O)Nc4cc(C)on4)cc3)c2cc1OCCCN1CCOCC1`, the growth is 95.3% (inactive).

On to `O=c1ccc2c(ccc3ncccc32)o1`, for which the growth is 105% (inactive).

On to `O=C1c2ccccc2C(=O)c2cc(Cn3c[n+](Cc4ccc5ccccc5c4)c4ccccc43)ccc21`, for which the growth is 67.8% (inactive).

`CCOC(=O)C1=C(c2ccccc2)N=C2N(c3ccccc3)N=C(C(C)=O)N2C1c1ccc(Br)cc1` (stereo not given): the growth was 109% (inactive).

With `Cn1cc(-c2csc(-c3cn(CCO)c4ccc(F)cc34)n2)c2cccnc21`, the growth is 47.7% (inactive).

Take `CCOC(=O)c1ccc2c(c1)c1c(C)c3cnccc3c(C)c1n2C`: the growth was -65.3% (active).

For `C#Cc1c(I)n(C2OC(CO[Si](C)(C)C(C)(C)C)C3OC(C)(C)OC32)c(=O)[nH]c1=O` (stereo not given), the growth was -62.3% (active).

On to `COc1cc(NC(=O)c2cncnc2Nc2ccc3c(ccn3Cc3cccc(F)c3)c2)cc(OC)c1`, for which the growth was 76.8% (inactive).

For the molecule `O=S(=O)(Nc1ccc(Br)cc1)c1ccc(-c2cnc(C3CC3)o2)cc1`, the growth is 64.1% (inactive).

Take `Cc1ccccc1NC(=O)c1sc2nc3c(cc2c1N)CCCC3`: the growth was 57.5% (inactive).

For the molecule `NCCNc1ccc([N+](=O)[O-])cc1`, the growth is 96.2% (inactive).

Consider `N#C/C(=C/C=C/c1ccccc1)S(=O)c1ccccc1` (stereo not given), for which the growth was -89.8% (active).

As for `O=C(/C=C/c1ccco1)c1ccc(Nc2ccnc3cc(Cl)ccc23)cc1`, the growth was 116% (inactive).

With `CC(=O)O[C@H]1C[C@@]2(C)[C@@H](C[C@@H](O)[C@H]3[C@@]4(C)CC[C@H](N5CCCC5)[C@@H](C)[C@@H]4CC[C@@]32C)/C1=C(\CCC=C(C)C)C(=O)O`, the growth is 95.1% (inactive).

For `O=C(O)/C=C/c1cn(-c2ccccc2)nc1-c1ccc(F)cc1`, the growth is 103% (inactive).

Take `CCCCC/C=C/CCC(=O)N[C@H]1[C@H](Oc2c3cc4cc2Oc2ccc(cc2Cl)[C@@H](O[C@@H]2O[C@H](CO)[C@@H](O)[C@H](O)[C@H]2NC(C)=O)[C@@H]2NC(=O)[C@H](NC(=O)[C@@H]4NC(=O)[C@H]4NC(=O)[C@@H](Cc5ccc(c(Cl)c5)O3)NC(=O)[C@@H](N)c3ccc(O)c(c3)Oc3cc(O)cc4c3)c3ccc(O)c(c3)-c3c(O[C@H]4O[C@H](CO)[C@@H](O)[C@H](O)[C@@H]4O)cc(O)cc3[C@H](C(=O)O)NC2=O)O[C@H](CO)[C@H](O)[C@@H]1O`: the growth was 112% (inactive).

Consider `CCOC(=O)c1c(N)sc2cc(O)ccc12`, for which the growth was 101% (inactive).

For the molecule `CC(C)(C)[C@H](OCc1cn([C@H]2C[C@@H](O)[C@@H](CO)O2)c(=O)[nH]c1=O)c1ccc(C#Cc2ccccc2)cc1[N+](=O)[O-]`, the growth was 61.7% (inactive).

`COc1ccc(NC(=O)c2ccc(NC3=C(c4ccc(Cl)cc4)C(=O)NC3=O)cc2)cc1`: the growth is 82.8% (inactive).

In the case of `COc1ccc(NC(=O)c2sc3nc(C)c(C(=O)c4ccccc4)cc3c2N)cc1`, the growth was 86.6% (inactive).

Consider `O=C(c1ccccc1)[C@@H](c1ccccc1)[C@]1(O)C(=O)Nc2ccccc21`, for which the growth was 112% (inactive).

Take `CCCN1C2CCC1/C(=C\c1ccc(OC)cc1)C(=O)/C2=C/c1ccc(OC)cc1`: the growth is 85.9% (inactive).

Consider `C=C(CNCCO)[C@@H]1CC[C@]2(CO)CC[C@]3(C)[C@H](CC[C@@H]4[C@@]5(C)CCC(NCCO)C(C)(C)[C@@H]5CC[C@]43C)[C@@H]12` (stereo not given in full), for which the growth is 92.7% (inactive).
